Data: the supplement of paper PMC7156485
Unmarked numbers belong to inactive results.

System: HCC1569
Assay: H1.0 immunofluorescence intensity relative to DMSO (% of DMSO); higher = stronger H1.0 induction, active = 140 or more
Conditions: concentration: 10 µM; 24 h
How it was run: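 Cell number or H1.0 nuclear intensity appears as percent of the plate control, based on the median of replicates. Measurements came from HCC1569 and TDF cells exposed in triplicate to compounds at 10 µM for 24 h at 37 °C, then imaged in six fields per well at ×10. Positional effects were smoothed out of HCC1569 values.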
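Also: TDF is a line of transformed human dermal fibroblasts of mesenchymal origin.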

Compound | H1.0 immunofluorescence intensity
COc1ccccc1N1CCN(CCCNc2cc(=O)n(C)c(=O)n2C)CC1.Cl [Urapidil hydrochloride] | 103
CN[C@H](CC(=O)O)C(=O)O [N-Methyl-D-aspartic acid] | 98.8
CN(C)C(=O)COC(=O)Cc1ccc(OC(=O)c2ccc(N=C(N)N)cc2)cc1.CS(=O)(=O)O | 98.5
Nc1nc(Cl)nc2c1ncn2C1OC(CO)C(O)C1F (stereo not given) [Clofarabine] | 93.5
O=C1NC(=O)C(c2cn(CCCn3ccnc3)c3ccccc23)=C1Nc1ccccc1 [PKCb Inhibitor] | 104
Cc1cc(C2CCCCC2)n(O)c(=O)c1.NCCO [Ciclopirox ethanolamine] | 102
COc1ccc(CC(N)C(=O)NC2C(CO)OC(n3cnc4c(N(C)C)ncnc43)C2O)cc1 (stereo not given) [Puromycin] | 90.9
CN(C)c1cc2c(Nc3ccc4c(cnn4Cc4ccccc4)c3)ncnc2cn1 | 118
CCCC[C@@H](C=O)NC(=O)[C@H](CC(C)C)NC(=O)[C@H](CC(C)C)NC(C)=O | 150 (active)
CCC(NC(C)C)C(O)c1ccc(O)c2[nH]c(=O)ccc12.Cl (stereo not given) [Procaterol.HCl] | 112
CC(C=CC=C(C)C=CC1=C(C)CCCC1(C)C)=CC=CC=C(C)C=CC=C(C)C=CC1=C(C)CCCC1(C)C | 103
Cl.Cl.OCCN1CCN(CCC=C2c3ccccc3Sc3ccc(C(F)(F)F)cc32)CC1 [cis-(Z)-Flupenthixol dihydrochloride] | 125
CC(C)(O)CCC(O)C(C)(O)C1CCC2(O)C3=CC(=O)C4CC(O)C(O)CC4(C)C3CCC12C (stereo not given) | 94.8
CCCCCCC=CCCCCCCCCC(=O)O [10(Z)-Heptadecenoic acid] | 102
Cl.NCCCC(N)(C(=O)O)C(F)F (racemic) [DL-alpha-Difluoromethylornithine hydrochloride] | 92.7
Oc1cc(O)cc(/C=C/c2ccc(Br)cc2)c1 [5-[(E)-2-(4-bromophenyl)ethenyl]-1,3-benzenediol] | 127
CCCCCC=CCC=CCC=CC=CC(O)CCCC(=O)O (stereo not given) | 105
Br.Oc1ccc(C2CNCCc3c2cc(O)c(O)c3Cl)cc1 (stereo not given) [Fenoldopam bromide] | 99.2
O=C(O)[C@H]1C[C@H](C(=O)O)N1 (relative stereo) [trans-Azetidine-2,4-dicarboxylic acid] | 90.5
O=C(Nc1ccc(Cl)cc1)Nc1cccc(-c2cccc(N3CCCC3)n2)c1 | 114

Compound | H1.0 immunofluorescence intensity
Cl.NC1(C(=O)O)CC1 [1-Aminocyclopropanecarboxylic acid hydrochloride] | 100
CCC(=C(c1ccccc1)c1ccc(OCCN(C)C)cc1)c1ccccc1 [Tamoxifen] | 114
COc1cc2ncnc(Nc3ccc(F)c(Cl)c3)c2cc1OCCCN1CCOCC1 | 112
COc1c(O)cc(O)c2c(=O)cc(-c3ccccc3)oc12 [Wogonin] | 85.8
COc1cc2nc(N(C)CCCNC(=O)C3CCCO3)nc(N)c2cc1OC (stereo not given) [Alfuzosin] | 102
NCCCC(O)(P(=O)([O-])O)P(=O)(O)O [Alendronate] | 117
CC1(C)CCCC(C)(C2CCC3(C)C2C(O)CC2C4(C)CCC(O)C(C)(C)C4C(O)CC23C)O1 (stereo not given) [Panaxatriol] | 99.6
c1ccc(C(OC2CCN(CCCc3nn[nH]n3)CC2)c2ccccc2)cc1 [4-(benzhydryloxy)-1-[3-(1H-tetraazol-5-yl)propyl]piperidine] | 107
Cl.N=c1c[n+](N2CCOCC2)[n-]o1 [3-Morpholinosydnonimine hydrochloride] | 88.8
CN(C)CCC(CSc1ccccc1)Nc1ccc(S(=O)(=O)NC(=O)c2ccc(N3CCN(Cc4ccccc4-c4ccc(Cl)cc4)CC3)cc2)cc1[N+](=O)[O-] (stereo not given) | 129
CNCCC(Oc1ccccc1C)c1ccccc1 (stereo not given) [Tomoxetine] | 102
CC[C@H](C)C(=O)O[C@H]1C[C@H](O)C=C2C=C[C@H](C)[C@H](CC[C@@H](O)C[C@@H](O)CC(=O)[O-])[C@H]21.[Na+] | 98.1
Clc1ccc(COC(Cn2ccnc2)c2ccc(Cl)cc2Cl)c(Cl)c1 (stereo not given) [Miconazole] | 114
CC1=CC(=O)C2=C(C)CCC3C(C)C(=O)OC3C12 (stereo not given) [Leucomisine] | 95.6
Cl.Oc1ccc(C2CNCCc3c2cc(O)c(O)c3Cl)cc1 (stereo not given) [Fenoldopam.HCl] | 121
CC(=O)c1ccc(N2CCOCC2)cc1O [DNA-PK Inhibitor III] | 118
CC1=C(C(=O)O)N2C(=O)C(NC(=O)C(N)C3=CCC=CC3)C2SC1 (stereo not given) [Cephradine] | 88.5
C=C(CC)C(=O)c1ccc(OCC(=O)O)c(Cl)c1Cl [Ethacrynic Acid] | 100
CC(C)(S)[C@H](N)C(=O)O [L-Penicillamine] | 90.8
CC(C=CC1=C(C)CCCC1(C)C)=CC=CC(C)=CC(=O)O [Retinoic acid] | 120
